In the supplement of paper PMC13094657:
± gives the standard deviation of the averaged measurements.

Key:
[1] = test system: MDA-MB-231; experiment: cell viability relative to vehicle unstimulated control (fraction); higher = more viable cells; conditions: pre-treatment time: 18 h then 24 h IFNg/TNF
[2] = test system: MDA-MB-231; experiment: kynurenine production, fold change vs DMSO IFNg/TNF control; higher = more kynurenine produced (less inhibition); conditions: pre-treatment time: 18 h then 24 h IFNg/TNF
How it was run: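 MDA-MB-231 cells were seeded in 96-well plates at 7 × 10^4/well and, 24 h later, pre-treated for 18 h with each natural product in 0.1% DMSO. They were then stimulated for 24 h at 37°C with IFNγ (1 U/ml) and TNF (6.25 ng/ml). Supernatants were treated with trichloroacetic acid and p-dimethylaminobenzaldehyde and read at 492 nm against 0–100 μM standards. Kynurenine production is expressed as fold change over cytokine-stimulated vehicle wells on the same plate and, in the first screening round, averaged across duplicate plates.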
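For cell viability relative to vehicle unstimulated control in this document: viability of the cells left after supernatant collection, read with Deep Blue dye added for 4 h, as absorbance at 570 nm minus 600 nm.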

| SMILES | cell viability [1] | kynurenine production [2] |
| --- | --- | --- |
| C[C@H](C[C@H](O)[C@H]1OC1(C)C)C1=C2C[C@H](O)[C@H]3[C@@]4(C)CCC(=O)C(C)(C)[C@@H]4CC[C@]3(C)[C@@]2(C)CC1 [Alisol B] (compound dose: 10 uM) | 0.865 ± 0.13 | 1.0307 ± 0.00045 |
| C[C@H]1[C@H](C)CC[C@]2(C(=O)O)CC[C@]3(C)C(=CC[C@@H]4[C@@]5(C)C[C@@H](O)[C@H](O)[C@@](C)(CO)[C@@H]5[C@H](O)C[C@]43C)[C@H]12 [Madecassic acid] (compound dose: 10 uM) | 0.899 ± 0.14 | 0.839 ± 0.093 |
| C=C1CC[C@@H]2[C@](C)(CO)[C@H](O)CC[C@@]2(C)[C@H]1C/C=C1\C=COC1=O [Dehydroandrographolide] (compound dose: 10 uM) | 0.984 ± 0.032 | 0.754 ± 0.058 |
| C=C(C)C1CC=C(C)CC1 (stereo not drawn) [(s)-(-)-limonene] (compound dose: 10 uM) | 0.944 ± 0.051 | 0.84 ± 0.099 |
| CC(=O)O[C@@]12CO[C@@H]1C[C@H](O)[C@@]1(C)C(=O)[C@H](O)C3=C(C)[C@@H](OC(=O)[C@H](O)[C@@H](NC(=O)OC(C)(C)C)c4ccccc4)C[C@@](O)([C@@H](OC(=O)c4ccccc4)[C@H]21)C3(C)C [Docetaxel] (compound dose: 10 uM) | 0.923 ± 0.067 | 0.758 ± 0.051 |
| C/C=C(/C)C(=O)O[C@H]1C(C)=C[C@]23C(=O)[C@@H](C=C(CO)[C@@H](O)[C@]12O)[C@H]1[C@@H](C[C@H]3C)C1(C)C [Ingenol 3-Angelate] (compound dose: 10 uM) | 0.958 ± 0.11 | 0.979 ± 0.16 |
| COC(=O)C1=CO[C@@H](O[C@@H]2O[C@H](CO)[C@@H](O)[C@H](O)[C@H]2O)[C@@H]2[C@@H](C)CC(=O)[C@]12O [Hastatoside] (compound dose: 10 uM) | 0.981 ± 0.017 | 0.797 ± 0.12 |
| C[C@@H]1CC[C@]2(C)CC[C@]3(C)C(=CC(=O)C4[C@@]5(C)CC[C@@H](O)[C@](C)(C(=O)O)C5CC[C@]43C)C2[C@H]1C (stereo partly drawn) [11-Keto-beta-boswellic acid] (compound dose: 10 uM) | 0.949 ± 0.013 | 0.94 ± 0.12 |
| CC1OC2OC3C(OCC(O)C3O)OC(=O)C34CCC(C)(C)CC3C3=CCC5C6(C)CC(O)C(OC7OC(CO)C(O)C(O)C7OC7OCC(OC(=O)CC(C)(O)CC(=O)OC1C(OC1OCC(O)C(O)C1O)C2O)C(O)C7O)C(C)(CO)C6CCC5(C)C3(C)CC4O (configuration not stated) [Tubeimoside II] (compound dose: 10 uM) | 0.387 ± 0.0057 | 0.21 ± 0.0034 |
| CC(C)(O)[C@@H]1CC[C@](C)([C@H]2[C@@H](O)C[C@@]3(C)[C@@H]4C[C@H](O)[C@H]5C(C)(C)[C@@H](O[C@@H]6OC[C@@H](O)[C@H](O)[C@H]6O[C@@H]6O[C@H](CO)[C@@H](O)[C@H](O)[C@H]6O)CC[C@@]56C[C@@]46CC[C@]23C)O1 [Astragaloside III] (compound dose: 10 uM) | 1.03 ± 0.069 | 0.822 ± 0.018 |
| CC(=O)O[C@@H]1CC[C@@]2(C)[C@@H](CC[C@]3(C)[C@@H]2[C@H](O)C=C2[C@@H]4[C@@H](C)[C@H](C)CC[C@]4(C)CC[C@]23C)[C@@]1(C)C(=O)O [3-O-Acetyl-11-hydroxy-beta-boswellic acid] (compound dose: 10 uM) | 0.8634 ± 0.0022 | 0.988 ± 0.083 |
| C[C@@H]1CC[C@]2(C(=O)O[C@@H]3O[C@H](CO)[C@@H](O)[C@H](O)[C@H]3O)CC[C@]3(C)C(=CC[C@@H]4[C@@]5(C)CC[C@H](O)[C@@](C)(CO)[C@@H]5CC[C@]43C)[C@@H]2[C@]1(C)O [Pedunculoside] (compound dose: 10 uM) | 0.967 ± 0.074 | 1 ± 0.29 |
| OC[C@H]1O[C@@H](O[C@@H]2OC=C[C@H]3[C@H](O)[C@@H]4O[C@]4(CO)[C@@H]23)[C@H](O)[C@@H](O)[C@@H]1O [Catalpol] (compound dose: 10 uM) | 0.896 ± 0.28 | 0.704 ± 0.58 |
| C=C1CCC[C@]2(C)C=C3OC(=O)C(C)=C3C[C@@H]12 [Atractylenolide I] (compound dose: 10 uM) | 0.983 ± 0.028 | 0.853 ± 0.2 |
| CC1(C)CC[C@]2(C(=O)O)CC[C@]3(C)C(=CC[C@@H]4[C@@]5(C)C[C@@H](O)[C@H](O)C(C)(C)[C@@H]5CC[C@]43C)[C@@H]2C1 [Maslinic acid] (compound dose: 10 uM) | 0.962 ± 0.032 | 0.876 ± 0.12 |
| CC1(C)CC[C@]2(C(=O)O[C@@H]3O[C@H](CO)[C@@H](O)[C@H](O)[C@H]3O)CC[C@]3(C)C(=CC[C@@H]4[C@@]5(C)CC[C@H](O[C@@H]6O[C@H](CO)[C@@H](O)[C@H](O[C@@H]7O[C@H](CO)[C@@H](O)[C@H](O)[C@H]7O)[C@H]6O[C@@H]6O[C@H](CO)[C@@H](O)[C@H](O)[C@H]6O)[C@@](C)(CO)[C@@H]5CC[C@]43C)[C@@H]2C1 [Araloside VII] (compound dose: 10 uM) | 0.941 ± 0.026 | 0.825 ± 0.13 |
